Assay results as given in PubChem BioAssay (NCATS).
Several values for one entry are separate records, joined by “and”; a condition that tells them apart may be missing. Equal entries are not always repeated. Results filed as inconclusive are left out. For some assays here: Entries with a potency or affinity are not part of this list. Activity calls are given as the source filed them. Unless noted, how the calls were made is not given here.

Experiments:
[1] = qHTS Assay for Identifying Gametocytocidal Compounds (AID 743244; active means well fitted curve in the direction sought with a large enough effect; an effect the other way counts as inactive or inconclusive;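 further: on the % scale 0 is the no-effect control and ±100 the full control effect; actives lower the fluorescent signal which means gametocytes are killed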); conditions: P. falciparum 3D7 stage III-V gametocytes, alamarBlue, 72 h; max response: stronger effect = lower value
In short: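 P. falciparum 3D7 stage III–V gametocytes (20,000 cells/well) were exposed to compounds for 72 h at 37 °C, 5% CO2. AlamarBlue was then added for 24 h; decreased resorufin fluorescence (Ex 525/Em 598 nm) indicated loss of viability.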

[2] = Ebola virus entry assay, green fluorescence channel
[3] = Ebola virus entry assay, blue channel fluorescence
[4] = Ebola virus entry assay, green channel fluorescence
[5] = Ebola virus entry assay, reporter ratio channel; AC50: Channel type: primary unless noted; outcome: Channel type: primary unless noted
[6] = Ebola virus entry assay, blue channel (ratio component)
[7] = target: Hexokinase-4 (Homo sapiens) + Glucokinase regulatory protein (Homo sapiens) (UniProt P35557+Q14397); test: qHTS assay for inhibitors of recombinant human GCK-GKRP interaction: HTRF assay (AID 743207; active means well fitted curve in the direction sought with a large enough effect; an effect the other way counts as inactive or inconclusive;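 further: 0% = DMSO with GCK present and -100% = DMSO wells lacking GCK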); conditions: recombinant GCK-GKRP HTRF binding, 60 min; series mostly up to 57.5 µM
In short: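 HTRF binding of 5 nM GST-GCK and 5 nM FLAG-GKRP with 2 uM S6P in pH 7.1 Hepes buffer (MgCl2, KCl, DTT, Tween 20, BSA). Anti-FLAG XL665 and anti-GST donor added, 60 min at room temperature; 665/615 nm read, normalized to with- and without-GCK controls.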

[8] = qHTS assay for cell viability of HEK293 cells (AID 743288; active means well fitted curve in the direction sought with a large enough effect; an effect the other way counts as inactive or inconclusive; further: on the % scale 0 is the no-effect control and ±100 the full control effect; nearly all actives have a fitted effect of over 50% in size); conditions: ATP luminescence (CellTiter-Glo), 18 h, stronger effect = lower value
In short: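 Parental HEK293 cells, 2,000 per well, preincubated at least 5 h at 37 C, then exposed to compounds in DMSO for 18 h at 37 C. Viability by CellTiter-Glo ATP luminescence after 30 min at room temperature.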

[9] = qHTS profiling of the MIPE4 collection as inhibitors of Plasmodium falciparum (3D7) proliferation (AID 743344);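 further: scaled between DMSO vehicle wells and 0.29 µM artemisinin as full inhibition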; conditions: P. falciparum 3D7 in erythrocytes, SYBR Green DNA fluorescence, 72 h; at 28.5 µM (top of the series) unless noted
In short: (§1)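 Erythrocytes infected with P. falciparum (0.3% parasitemia, 2.5% hematocrit) incubated with compounds 72 h at 37 C, 5% CO2. Lysis with saponin/Triton buffer containing SYBR Green I, overnight at room temperature in the dark; DNA fluorescence (485/535 nm) normalised to 0.29 uM artemisinin and DMSO.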

[10] = qHTS profiling of the MIPE4 collection as inhibitors of Plasmodium falciparum (DD2) proliferation (AID 743345); conditions: P. falciparum Dd2 in erythrocytes, SYBR Green DNA, 72 h; at 28.5 µM (top of the series) unless noted
In short: as §1

[11] = qHTS profiling of the MIPE4 collection as inhibitors of Plasmodium falciparum (HB3) proliferation (AID 743347);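 further: plate controls were DMSO vehicle wells for no effect and artemisinin wells for full effect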; conditions: P. falciparum HB3 in erythrocytes, SYBR Green DNA, 72 h; at 28.5 µM (top of the series) unless noted
In short: as §1

[12] = Ebola virus entry assay, ratio channel
Wherever efficacy is given: 0% is about no effect.

Chain of Hexokinase-4 (Homo sapiens) + Glucokinase regulatory protein (Homo sapiens) (P35557 whole entry, looked up): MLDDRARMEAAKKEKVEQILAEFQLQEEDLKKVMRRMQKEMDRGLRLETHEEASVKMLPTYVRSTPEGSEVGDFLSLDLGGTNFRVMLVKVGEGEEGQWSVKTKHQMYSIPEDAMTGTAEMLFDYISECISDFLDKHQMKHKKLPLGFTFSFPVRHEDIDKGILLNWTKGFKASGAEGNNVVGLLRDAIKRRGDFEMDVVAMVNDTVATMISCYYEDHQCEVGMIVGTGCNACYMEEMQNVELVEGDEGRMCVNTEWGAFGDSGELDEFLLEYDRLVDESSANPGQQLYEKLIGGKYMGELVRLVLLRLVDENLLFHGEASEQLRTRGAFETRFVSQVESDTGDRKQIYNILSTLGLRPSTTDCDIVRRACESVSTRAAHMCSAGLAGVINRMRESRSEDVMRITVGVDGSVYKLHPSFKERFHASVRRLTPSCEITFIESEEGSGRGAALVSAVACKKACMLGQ
Chain of Hexokinase-4 (Homo sapiens) + Glucokinase regulatory protein (Homo sapiens) (Q14397 whole entry, looked up): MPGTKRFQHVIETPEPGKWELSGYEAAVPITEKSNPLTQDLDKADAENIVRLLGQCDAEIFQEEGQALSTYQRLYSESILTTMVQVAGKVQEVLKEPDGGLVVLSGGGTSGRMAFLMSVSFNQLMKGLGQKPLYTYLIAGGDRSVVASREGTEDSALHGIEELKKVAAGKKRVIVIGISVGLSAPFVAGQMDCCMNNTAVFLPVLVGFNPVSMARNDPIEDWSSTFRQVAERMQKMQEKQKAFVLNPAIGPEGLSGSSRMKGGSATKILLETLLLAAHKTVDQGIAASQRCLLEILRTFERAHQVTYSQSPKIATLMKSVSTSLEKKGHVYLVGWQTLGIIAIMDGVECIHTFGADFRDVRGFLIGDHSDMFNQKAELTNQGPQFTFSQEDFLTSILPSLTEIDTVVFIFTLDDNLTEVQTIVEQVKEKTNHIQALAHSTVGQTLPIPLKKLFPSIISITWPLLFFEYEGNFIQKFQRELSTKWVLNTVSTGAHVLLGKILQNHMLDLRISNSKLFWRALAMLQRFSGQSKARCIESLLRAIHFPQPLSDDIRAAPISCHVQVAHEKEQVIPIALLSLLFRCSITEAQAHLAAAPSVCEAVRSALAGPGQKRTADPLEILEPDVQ

COc1ccc2c3c1O[C@H]1[C@H](O)CC[C@H]4[C@@H](C2)N(C)CC[C@@]341
inactive: max response [1] -0.489% | efficacy [2] -11.3% | outcome [3] | outcome [4] | outcome [5] | outcome [6]

CCN(CCO)CCn1c(Cc2ccccc2)nc2c1c(=O)n(C)c(=O)n2C
inactive: max response [1] 2.54% | efficacy [2] 27.5% | outcome [3] | outcome [4] | outcome [5] | outcome [6]

O=C(NCC(O)CO)c1c(I)c(C(=O)NCC(O)CO)c(I)c(N(CCO)C(=O)CO)c1I (configuration not stated)
inactive: efficacy [2] 35.5% | outcome [3] | outcome [5] | outcome [6]

CC(C)c1cccc(C(C)C)c1O
102%: parasite growth remaining, % of DMSO control (lower = more inhibition) [10]
103%: growth, % of control [11]
89.1%: parasite growth, % of DMSO control [9]
inactive: outcome [7] | max response [1] -8.91% and 15.4% | max response [8] -1.26% | efficacy [2] -18.5% | outcome [3] | outcome [4] | outcome [6]

Cc1cc2nc3c(=O)[nH]c(=O)nc-3n(C[C@H](O)[C@H](O)[C@H](O)CO)c2cc1C
inactive: efficacy [2] 67.6% | outcome [3] | outcome [5] | outcome [6]

O=C(CCCN1CCC2(CC1)C(=O)NCN2c1ccccc1)c1ccc(F)cc1
inactive: outcome [7] | max response [1] -9.38% and 8.83% | efficacy [2] -27.3% | outcome [4]
active: AC50 [3] 1780 nM

c1ccc(CN2CCNCC2)cc1
inactive: max response [1] 8.43% | efficacy [2] -15.2% | outcome [3] | outcome [4] | outcome [5] | outcome [6]

Cc1cc(C(C#N)c2ccc(Cl)cc2)c(Cl)cc1NC(=O)c1cc(I)cc(I)c1O (configuration not stated)
inactive: efficacy [2] -32.3% | outcome [3] | outcome [5] | outcome [6]

CC(=O)OCC(=O)[C@@]1(OC(C)=O)[C@@H](C)C[C@H]2[C@@H]3C[C@H](F)C4=CC(=O)C=C[C@]4(C)[C@@]3(F)[C@@H](O)C[C@@]21C
inactive: efficacy [2] 58.7% | outcome [3] | outcome [5] | outcome [6]

COCCOC(=O)C1=C(C)NC(C)=C(C(=O)OC(C)C)C1c1cccc([N+](=O)[O-])c1 (configuration not stated)
inactive: efficacy [2] 27.1% | outcome [3] | outcome [5] | outcome [6]

O=c1[nH]cnc2[nH]ncc12
inactive: max response [1] -1.56% | efficacy [2] -34% | outcome [3] | outcome [4] | outcome [5] | outcome [6]
93.3%: growth, % of control [11]
105%: parasite growth, % of DMSO control [9]
91.2%: parasite growth remaining, % of DMSO control (lower = more inhibition) [10]

CC(=O)O[C@]1(C(C)=O)CC[C@H]2[C@@H]3C[C@H](C)C4=CC(=O)CC[C@]4(C)[C@H]3CC[C@@]21C
inactive: efficacy [2] 38.2% | outcome [3] | outcome [5] | outcome [6]

CCCCCCCCCC(=O)O[C@H]1CC[C@H]2[C@@H]3CCC4=CC(=O)CC[C@@H]4[C@H]3CC[C@]12C
inactive: max response [1] 5.38% | efficacy [2] 27.8% | outcome [3] | outcome [4] | outcome [5] | outcome [6]

CCOP(=S)(OCC)Oc1ccc2c(C)c(Cl)c(=O)oc2c1
inactive: max response [1] -0.845% | max response [8] -5.48% | efficacy [2] 16.9% | outcome [3] | outcome [4] | outcome [5] | outcome [6]

CC1(C)C(C=C(Cl)Cl)C1C(=O)OC(C#N)c1cccc(Oc2ccccc2)c1 (configuration not stated)
inactive: max response [1] -13.8% | max response [8] -3.3% | efficacy [2] -14.1% | outcome [3] | outcome [4] | outcome [5] | outcome [6]

O=C(C1CCCCC1)N1CC(=O)N2CCCc3ccccc3C2C1 (configuration not stated)
inactive: efficacy [2] 76.1% | outcome [3] | outcome [5] | outcome [6]

N[C@@H](CCC(=O)N[C@@H](CS)C(=O)NCC(=O)O)C(=O)O
inactive: efficacy [2] -20.9% | outcome [3] | outcome [5] | outcome [6]

CC(C)=CCC/C(C)=C/CO
inactive: efficacy [2] -28.2% | outcome [12] | outcome [4] | outcome [5] | outcome [6]

Cc1c(C)c2c(c(C)c1O)CCC(C)(COc1ccc(CC3SC(=O)NC3=O)cc1)O2 (configuration not stated)
inactive: efficacy [2] 35.5% | outcome [3] | outcome [5]

CN1CC[C@]23c4c5ccc(O)c4O[C@H]2[C@@H](O)CC[C@H]3[C@H]1C5
inactive: max response [1] 10.1% | efficacy [2] 13.6% | outcome [3] | outcome [4] | outcome [5] | outcome [6]

C[N+]1(CCF)[C@@H]2CC[C@H]1CC(OC(=O)C(O)(c1ccccc1)c1ccccc1)C2 (some centres not stated)
inactive: max response [1] 7.34% | efficacy [2] -17.5% | outcome [3] | outcome [4] | outcome [5] | outcome [6]

CN1Cc2cc(C(=O)N3CCC(C4CCNCC4)CC3)ccc2NC(CC(=O)O)C1=O (configuration not stated)
inactive: efficacy [2] 57.9% | outcome [3] | outcome [5] | outcome [6]

CCn1cc(C(=O)O)c(=O)c2cnc(N3CCCC3)nc21
inactive: efficacy [2] 11.6% | outcome [12] | outcome [4] | outcome [5] | outcome [6]

Cc1cc(CC(=O)O)c(C)n1-c1ccc(Cl)cc1
inactive: efficacy [2] 41.9% | outcome [3] | outcome [5] | outcome [6]

CC(C)(C)C1CCC(CC2=C(O)c3ccccc3C(=O)C2=O)CC1 (configuration not stated)
inactive: efficacy [2] -22.8% | outcome [12] | outcome [4] | outcome [5] | outcome [6]

Nc1ccc(S(=O)(=O)NCc2ccccc2)cc1
inactive: efficacy [2] 27.6% | outcome [12] | outcome [4] | outcome [5] | outcome [6]

Cc1ncc([N+](=O)[O-])n1CC(O)CCl (configuration not stated)
inactive: efficacy [2] -16.3% | outcome [12] | outcome [4] | outcome [5] | outcome [6]

O=C1NCC2(CCN(CCc3ccccc3)CC2)O1
inactive: efficacy [2] 10.9% | outcome [12] | outcome [4] | outcome [5] | outcome [6]

OC1(c2ccccc2)CCNCC1
inactive: efficacy [2] 9.98% | outcome [12] | outcome [4] | outcome [5] | outcome [6]
